Measurements from PubChem BioAssay AID1159580 (chemical genetic matrix, 2015).
In all, about 5,500 compounds went through this assay and about 2,000 (36%) were called active. About 18% were inconclusive and are not listed. Cut-off read from the data, not from the text of the source: active = normalized growth mostly below about 0.91 (no sharp cut-off); inconclusive = no clear call, values can overlap the other calls; inactive = mostly above about 0.92. This is one part of the list.

Assay: chemical genetic growth profiling, strain panel (AID 1159580);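 note: tested at 20 µM; growth read once vehicle control cultures reached saturation at 30 °C; 1 = growth at the plate median or of vehicle wells; lower values mean less growth of the strain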
Details: growth OD

Measured: normalized growth

N#Cc1ccc2c(c1)N(CCCN1CCC(O)CC1)c1ccccc1S2
inactive: S. cerevisiae deletion strains, locus YJR075W, strain HOC1, hits give low values 1.03 | S. cerevisiae deletion strains, locus YKL009W, strain mrt4, hits give low values 1.01 | S. cerevisiae deletion strains, locus YKL068W, hits give low values 1.01 | S. cerevisiae deletion strains, locus YKL085W, strain MDH1 (second series), hits give low values 1.04 | S. cerevisiae deletion strains, locus YKL085W, strain MDH1, hits give low values 1.04 | S. cerevisiae deletion strains, locus YKL160W, strain elf1, hits give low values 0.998 | S. cerevisiae deletion strains, locus YKL190W, strain CNB1, hits give low values 1.01 | S. cerevisiae deletion strains, locus YKR001C, strain vps1, hits give low values 1.02 | S. cerevisiae deletion strains, locus YKR026C, strain gcn3, hits give low values 0.995 | S. cerevisiae deletion strains, locus YKR091W, strain srl3, hits give low values 0.995 | S. cerevisiae deletion strains, locus YLL001W, strain dnm1, hits give low values 0.996 | S. cerevisiae deletion strains, locus YLL026W, hits give low values 0.987 | S. cerevisiae deletion strains, locus YLL041C, strain sdh2, hits give low values 0.996 | S. cerevisiae deletion strains, locus YLR027C, strain aat2, hits give low values 0.992 | S. cerevisiae deletion strains, locus YLR039C, strain RIC1, hits give low values 1.08 | S. cerevisiae deletion strains, locus YLR058C, strain SHM2, hits give low values 1.01 | S. cerevisiae deletion strains, locus YLR102C, strain apc9, hits give low values 1.02 | S. cerevisiae deletion strains, locus YLR113W, strain HOG1, hits give low values 1.05 | S. cerevisiae deletion strains, locus YLR221C, strain rsa3, hits give low values 0.995 | S. cerevisiae deletion strains, locus YLR258W, strain gsy2, hits give low values 0.977 | S. cerevisiae deletion strains, locus YLR262C, strain YPT6 (second series), hits give low values 1.02 | S. cerevisiae deletion strains, locus YLR262C, strain YPT6, hits give low values 1.07 | S. cerevisiae deletion strains, locus YLR268W, strain sec22, hits give low values 1.01 | S. cerevisiae deletion strains, locus YLR320W, strain mms22, hits give low values 0.959 | S. cerevisiae deletion strains, locus YLR330W, strain CHS5, hits give low values 1 | S. cerevisiae deletion strains, locus YLR342W, strain FKS1 (second series), hits give low values 0.989 | S. cerevisiae deletion strains, locus YLR342W, strain FKS1, hits give low values 0.992 | S. cerevisiae deletion strains, locus YLR357W, strain rsc2, hits give low values 0.969 | S. cerevisiae deletion strains, locus YLR370C, strain arc18, hits give low values 0.994 | S. cerevisiae deletion strains, locus YLR371W, strain rom2, hits give low values 1.02 | S. cerevisiae deletion strains, locus YLR384C, strain iki3, hits give low values 0.986 | S. cerevisiae deletion strains, locus YLR418C, strain cdc73, hits give low values 1 | S. cerevisiae deletion strains, locus YML016C, strain PPZ1, hits give low values 1.01 | S. cerevisiae deletion strains, locus YML032C, strain rad52, hits give low values 1.01 | S. cerevisiae deletion strains, locus YML120C, strain ndi1, hits give low values 0.994 | S. cerevisiae deletion strains, locus YML124C, strain tub3, hits give low values 1.02 | S. cerevisiae deletion strains, locus YMR058W, strain fet3, hits give low values 0.999 | S. cerevisiae deletion strains, locus YMR078C, strain ctf18, hits give low values 1.02 | S. cerevisiae deletion strains, locus YMR125W, strain sto1, hits give low values 0.966 | S. cerevisiae deletion strains, locus YMR129W, hits give low values 0.997 | S. cerevisiae deletion strains, locus YMR205C, strain PFK2, hits give low values 0.935 | S. cerevisiae deletion strains, locus YMR223W, strain ubp8, hits give low values 1.01 | S. cerevisiae deletion strains, locus YMR231W, strain pep5, hits give low values 1 | S. cerevisiae deletion strains, locus YMR263W, strain SAP30, hits give low values 1.02 | S. cerevisiae deletion strains, locus YMR307W, strain GAS1, hits give low values 1.04 | S. cerevisiae deletion strains, locus YNL067W, strain RPL9B, hits give low values 1.01 | S. cerevisiae deletion strains, locus YNL071W, strain lat1, hits give low values 0.96 | S. cerevisiae deletion strains, locus YNL128W, strain TEP1, hits give low values 1.01 | S. cerevisiae deletion strains, locus YNL153C, strain GIM3, hits give low values 1 | S. cerevisiae deletion strains, locus YNL183C, strain NPR1, hits give low values 0.983 | S. cerevisiae deletion strains, locus YNL209W, strain ssb2, hits give low values 0.993 | S. cerevisiae deletion strains, locus YNL233W, strain BNI4, hits give low values 0.998 | S. cerevisiae deletion strains, locus YNL248C, strain rpa49, hits give low values 0.997 | S. cerevisiae deletion strains, locus YNL250W, strain rad50, hits give low values 1.04 | S. cerevisiae deletion strains, locus YNL271C, strain bni1, hits give low values 1.03 | S. cerevisiae deletion strains, locus YNL298W, strain CLA4, hits give low values 1.02 | S. cerevisiae deletion strains, locus YNL307C, strain MCK1, hits give low values 1 | S. cerevisiae deletion strains, locus YNL322C, strain KRE1 (second series), hits give low values 0.995 | S. cerevisiae deletion strains, locus YNL322C, strain KRE1, hits give low values 1.01 | S. cerevisiae deletion strains, locus YNR049C, strain mso1, hits give low values 0.991 | S. cerevisiae deletion strains, locus YNR052C, strain pop2, hits give low values 1.02 | S. cerevisiae deletion strains, locus YOL006C, strain TOP1, hits give low values 1.01 | S. cerevisiae deletion strains, locus YOL012C, strain htz1 0.994 | S. cerevisiae deletion strains, locus YOL147C, strain pex11, hits give low values 1.02 | S. cerevisiae deletion strains, locus YOR001W, strain rrp6, hits give low values 0.981 | S. cerevisiae deletion strains, locus YOR061W, strain CKA2, hits give low values 1.01 | S. cerevisiae deletion strains, locus YOR069W, strain VPS5, hits give low values 1.01 | S. cerevisiae deletion strains, locus YOR070C, strain gyp1, hits give low values 1.04 | S. cerevisiae deletion strains, locus YOR080W, strain dia2, hits give low values 0.987 | S. cerevisiae deletion strains, locus YOR083W, strain WHI5, hits give low values 1 | S. cerevisiae deletion strains, locus YOR106W, strain vam3, hits give low values 1 | S. cerevisiae deletion strains, locus YOR136W, strain idh2, hits give low values 1.03 | S. cerevisiae deletion strains, locus YOR144C, strain elg1, hits give low values 1.02 | S. cerevisiae deletion strains, locus YOR184W, strain ser1, hits give low values 1.03 | S. cerevisiae deletion strains, locus YOR231W, strain MKK1, hits give low values 1.08 | S. cerevisiae deletion strains, locus YOR265W, strain rbl2, hits give low values 0.98 | S. cerevisiae deletion strains, locus YOR270C, strain vph1, hits give low values 1.02 | S. cerevisiae deletion strains, locus YOR290C, strain snf2, hits give low values 0.973 | S. cerevisiae deletion strains, locus YOR316C, strain cot1, hits give low values 1.01 | S. cerevisiae deletion strains, locus YPL051W, strain arl3, hits give low values 1 | S. cerevisiae deletion strains, locus YPL055C, strain LGE1, hits give low values 1.02 | S. cerevisiae deletion strains, locus YPL078C, strain atp4, hits give low values 1 | S. cerevisiae deletion strains, locus YPL106C, strain sse1, hits give low values 0.963 | S. cerevisiae deletion strains, locus YPL240C, strain hsp82, hits give low values 1.01 | S. cerevisiae deletion strains, locus YPL241C, strain CIN2, hits give low values 1 | S. cerevisiae deletion strains, locus YPL256C, strain CLN2, hits give low values 1.07 | S. cerevisiae deletion strains, locus YPR119W, strain clb2, hits give low values 1.02 | S. cerevisiae deletion strains, locus YPR141C, strain kar3, hits give low values 1.02 | S. cerevisiae deletion strains, locus YPR163C, strain tif3, hits give low values 1.03 | S. cerevisiae deletion strains, locus YPR167C, strain met16, hits give low values 1.02 | S. cerevisiae deletion strains, strain wtn01, hits give low values 1.01 | S. cerevisiae strains, strain wild type, hits give low values 1.01
